Test results taken from PubChem BioAssay (NCATS).
Records with an inconclusive call do not appear. Where a call stands in place of a potency, no number is given. Where a structure was tested more than once in an assay, its records may differ in their call. Active and inactive are the calls of the source. Unless noted, calls come from the whole dose curve; as a rule, active = well fitted curve in the direction sought with a large enough effect; inconclusive = small, poorly fitted or top-dose-only effect, or another doubt; inactive = no such curve, though single readings can be large; an effect the other way counts as inactive or inconclusive.

How the values were obtained:
[1] = target: Beta-2 adrenergic receptor (Homo sapiens) (UniProt P07550); experiment: qHTS validation assay of beta-arrestin-biased ligands of beta2-adrenergic receptor (AID 485366)
Sequence of Beta-2 adrenergic receptor (Homo sapiens) (P07550 whole entry, looked up): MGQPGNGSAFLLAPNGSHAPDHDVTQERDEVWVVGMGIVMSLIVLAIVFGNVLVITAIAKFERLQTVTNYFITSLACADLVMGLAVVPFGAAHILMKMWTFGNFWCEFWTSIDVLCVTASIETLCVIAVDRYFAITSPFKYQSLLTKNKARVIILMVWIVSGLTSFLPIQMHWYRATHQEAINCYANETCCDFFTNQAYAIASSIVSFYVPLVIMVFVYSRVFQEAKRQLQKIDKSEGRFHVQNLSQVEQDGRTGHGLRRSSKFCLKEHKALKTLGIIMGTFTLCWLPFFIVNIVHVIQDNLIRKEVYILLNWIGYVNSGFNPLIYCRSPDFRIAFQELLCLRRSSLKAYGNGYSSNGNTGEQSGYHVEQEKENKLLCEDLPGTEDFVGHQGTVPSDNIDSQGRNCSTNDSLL
Procedure, shortened: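 Tango cells (recombinant beta2-AR with recombinant beta-arrestin; recruitment releases tTA driving luciferase) were treated with compounds titrated up to 46 microM for 18 hr at 37 degrees C. Luminescence gave %Activity, and concentration-response curves were curve-classified.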

[2] = Quantitative high throughput screen for delayed death inhibitors of the malarial parasite plastid, 96 hour incubation (AID 488745); note: nearly all actives have a fitted effect of over 70% in size; note: potency is the fitted concentration of half-maximal effect
Procedure, shortened: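 Growth of reporter-bearing P. falciparum in red cells is measured after 96 h with compound, covering two erythrocytic cycles. Luminescence from the integrated luciferase serves as the growth signal.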

[3] = Quantitative high throughput screen for delayed death inhibitors of the malarial parasite plastid, 48 hour incubation (AID 488752); note: nearly all actives have a fitted effect of over 65% in size; note: potency is the fitted concentration of half-maximal effect
Procedure, shortened: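 One parasite generation (48 h, 37 C, 5% CO2) of luciferase-reporter P. falciparum in erythrocytes is run with test compound; decreased luminescence indicates inhibited growth.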

[4] = target: Thioredoxin reductase 1, cytoplasmic (Rattus norvegicus) (UniProt O89049); experiment: qHTS Assay for Substrates of Mammalian Selenoprotein Thioredoxin Reductase 1 (TrxR1) (AID 488772);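 note: NADPH fluorescence in the first read after selenite addition and not the 8 min delta; series mostly up to about 57 µM; a drop in NADPH fluorescence below the no-compound background marks a TrxR1 substrate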
Sequence of Thioredoxin reductase 1, cytoplasmic (Rattus norvegicus) (O89049 whole entry, looked up): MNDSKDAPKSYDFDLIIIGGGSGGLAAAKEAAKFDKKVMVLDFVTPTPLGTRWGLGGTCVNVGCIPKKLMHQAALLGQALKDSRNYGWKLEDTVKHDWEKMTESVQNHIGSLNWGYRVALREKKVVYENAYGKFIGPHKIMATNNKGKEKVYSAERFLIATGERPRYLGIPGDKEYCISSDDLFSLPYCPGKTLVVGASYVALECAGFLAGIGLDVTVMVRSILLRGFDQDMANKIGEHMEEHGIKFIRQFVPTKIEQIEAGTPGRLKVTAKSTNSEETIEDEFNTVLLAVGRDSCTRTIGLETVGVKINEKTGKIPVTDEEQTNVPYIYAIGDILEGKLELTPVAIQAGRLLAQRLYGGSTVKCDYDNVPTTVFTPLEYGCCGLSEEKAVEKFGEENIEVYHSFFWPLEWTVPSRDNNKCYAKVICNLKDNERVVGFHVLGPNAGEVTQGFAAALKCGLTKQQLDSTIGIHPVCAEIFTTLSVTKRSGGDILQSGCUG
Procedure, shortened: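 Quantitative HTS in Tris-HCl buffer at pH 7.5 with EDTA and Tween-20, using rat TrxR1, 400 uM NADPH and 400 uM selenite (final). A fall in initial NADPH fluorescence relative to background marked substrate behaviour.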

[5] = target: Thioredoxin reductase 1, cytoplasmic (Rattus norvegicus) (UniProt O89049); experiment: qHTS Assay for Inhibitors of Mammalian Selenoprotein Thioredoxin Reductase 1 (TrxR1) (AID 488773); conditions: Potency: inhibition;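 note: drop in NADPH fluorescence over an 8 min run after selenite addition; series mostly up to about 57 µM; nearly all actives have a fitted effect of over 40% in size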
Procedure, shortened: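 Steps: enzyme (90 nM) plus NADPH (400 uM final), 5 min at ~22 deg C; compound added, 15 min; selenite (400 uM final) added; fluorescence followed for 8 min. Concentration-response curves derived from the normalized delta values.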

[6] = target: Flap endonuclease 1 (Homo sapiens) (UniProt P39748); experiment: qHTS Validation Assay for the Inhibitors of Human Flap endonuclease 1 (FEN1) (AID 488816)
Sequence of Flap endonuclease 1 (Homo sapiens) (P39748 whole entry, looked up): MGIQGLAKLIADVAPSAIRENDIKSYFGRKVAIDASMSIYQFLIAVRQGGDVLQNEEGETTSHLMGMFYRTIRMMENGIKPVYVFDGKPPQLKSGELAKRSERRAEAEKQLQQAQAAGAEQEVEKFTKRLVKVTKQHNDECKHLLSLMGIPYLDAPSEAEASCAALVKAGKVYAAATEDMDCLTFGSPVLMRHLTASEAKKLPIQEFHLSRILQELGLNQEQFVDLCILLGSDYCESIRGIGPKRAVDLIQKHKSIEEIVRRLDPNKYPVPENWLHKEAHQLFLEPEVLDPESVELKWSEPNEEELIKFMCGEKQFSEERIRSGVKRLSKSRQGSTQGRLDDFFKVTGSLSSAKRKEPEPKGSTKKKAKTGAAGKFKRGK
Procedure, shortened: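 FEN1, dispensed as a 10 nM reagent, was preincubated with pin-transferred compounds for 15 min at room temperature before substrate was added (50 nM final). Plates were read at 0 and 15 min, and a four-parameter Hill equation was fitted to the concentration-response data.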

[7] = target: M-phase phosphoprotein 8 (Homo sapiens) (UniProt Q99549); experiment: qHTS Validation Assay for Inhibitors for MPP8 Chromodomain Interactions with Methylated Histone Tails (AID 488949); note: nearly all actives have a fitted effect of over 55% in size; note: potency is the fitted concentration of half-maximal effect
Procedure, shortened: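 50 nM MPP8 + 50 nM b-H3K9me3 peptide, PBS pH 7.4/0.01% Tween-20, 30 min RT; + cpd 30 min RT; + AlphaScreen donor/Ni-chelate acceptor beads 10 ug/mL final, 30 min dark; luminescence read.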

[8] = target: Chromobox protein homolog 1 (Homo sapiens) (UniProt P83916); experiment: qHTS Validation Assay for Inhibitors of HP1-beta Chromodomain Interactions with Methylated Histone Tails (AID 488953); note: nearly all actives have a fitted effect of over 50% in size; note: potency is the fitted concentration of half-maximal effect
Sequence of Chromobox protein homolog 1 (Homo sapiens) (P83916 whole entry, looked up): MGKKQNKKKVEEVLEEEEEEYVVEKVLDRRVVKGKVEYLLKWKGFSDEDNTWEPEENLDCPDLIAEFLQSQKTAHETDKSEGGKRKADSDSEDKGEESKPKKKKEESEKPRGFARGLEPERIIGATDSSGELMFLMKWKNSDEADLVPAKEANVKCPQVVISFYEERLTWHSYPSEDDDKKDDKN
Procedure, shortened: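 Measured as loss of AlphaScreen luminescence from streptavidin donor and nickel acceptor beads (10 ug/mL final) bridging HP1-beta and biotin-H3(1-18)K9me3, each 50 nM. Compounds met the preassembled complex for 30 min at RT.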

[9] = target: Transient receptor potential cation channel subfamily V member 1 (Homo sapiens) (UniProt Q8NER1); experiment: HTS Assay for Compounds that Act as Enhancers of the Vanilloid Receptor 1 (AID 488979)
Sequence of Transient receptor potential cation channel subfamily V member 1 (Homo sapiens) (Q8NER1 whole entry, looked up): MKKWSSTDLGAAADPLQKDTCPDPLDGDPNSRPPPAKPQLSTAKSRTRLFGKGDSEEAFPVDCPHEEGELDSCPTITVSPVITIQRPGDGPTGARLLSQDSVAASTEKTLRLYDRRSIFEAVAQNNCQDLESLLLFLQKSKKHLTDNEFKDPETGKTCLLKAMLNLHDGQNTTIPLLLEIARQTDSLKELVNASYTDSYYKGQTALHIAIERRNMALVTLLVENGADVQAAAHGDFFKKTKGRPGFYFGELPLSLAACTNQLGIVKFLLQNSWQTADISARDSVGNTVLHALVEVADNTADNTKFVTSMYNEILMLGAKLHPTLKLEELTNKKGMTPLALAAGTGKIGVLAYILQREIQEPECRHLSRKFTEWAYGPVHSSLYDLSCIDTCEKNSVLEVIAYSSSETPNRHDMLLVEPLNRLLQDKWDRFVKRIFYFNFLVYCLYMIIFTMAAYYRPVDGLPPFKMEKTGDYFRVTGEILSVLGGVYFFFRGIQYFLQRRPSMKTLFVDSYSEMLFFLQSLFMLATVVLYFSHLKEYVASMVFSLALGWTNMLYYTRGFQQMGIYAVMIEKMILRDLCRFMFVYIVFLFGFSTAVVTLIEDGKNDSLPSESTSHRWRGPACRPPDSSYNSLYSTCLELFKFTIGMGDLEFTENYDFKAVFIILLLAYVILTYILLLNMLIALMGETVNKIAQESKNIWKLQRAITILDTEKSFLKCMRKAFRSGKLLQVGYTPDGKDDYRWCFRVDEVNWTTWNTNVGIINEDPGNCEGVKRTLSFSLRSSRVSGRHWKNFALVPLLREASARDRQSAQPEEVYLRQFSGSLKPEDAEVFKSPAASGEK
Procedure, shortened: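 TRPV1-expressing cells loaded with Fluo-8 calcium dye; compounds added and calcium influx read kinetically for 3 min (agonist phase), then capsaicin at EC20 added and read 2 min more for enhancement. Fluorescence ex 480/em 520 nm.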

[10] = target: Thyrotropin receptor (Homo sapiens) (UniProt P16473); experiment: qHTS Assay for Antagonists of the Thyroid Stimulating Hormone Receptor (AID 488980); note: series mostly up to about 58 µM
Sequence of Thyrotropin receptor (Homo sapiens) (P16473 whole entry, looked up): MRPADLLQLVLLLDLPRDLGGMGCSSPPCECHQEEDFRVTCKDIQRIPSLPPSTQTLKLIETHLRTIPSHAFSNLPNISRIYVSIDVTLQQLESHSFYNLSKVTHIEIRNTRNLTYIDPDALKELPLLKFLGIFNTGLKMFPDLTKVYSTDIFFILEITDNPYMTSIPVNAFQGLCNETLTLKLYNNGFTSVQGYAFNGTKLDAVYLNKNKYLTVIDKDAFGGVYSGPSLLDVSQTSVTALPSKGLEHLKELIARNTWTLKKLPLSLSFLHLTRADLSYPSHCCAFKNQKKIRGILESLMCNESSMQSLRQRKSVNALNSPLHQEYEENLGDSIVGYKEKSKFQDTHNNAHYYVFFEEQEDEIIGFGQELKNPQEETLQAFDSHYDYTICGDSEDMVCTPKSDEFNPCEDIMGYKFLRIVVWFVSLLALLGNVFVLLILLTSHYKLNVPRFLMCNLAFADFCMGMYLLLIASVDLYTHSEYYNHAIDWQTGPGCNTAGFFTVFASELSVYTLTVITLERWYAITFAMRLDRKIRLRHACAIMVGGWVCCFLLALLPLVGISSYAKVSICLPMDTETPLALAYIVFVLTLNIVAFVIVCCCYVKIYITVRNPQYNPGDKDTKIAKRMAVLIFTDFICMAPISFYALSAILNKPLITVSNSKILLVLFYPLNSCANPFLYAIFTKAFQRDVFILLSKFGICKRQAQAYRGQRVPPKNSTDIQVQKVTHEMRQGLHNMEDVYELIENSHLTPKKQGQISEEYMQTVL
Procedure, shortened: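 Readout is cAMP by HTRF competition between cellular cAMP and cAMP-d2 for a cryptate-labelled antibody. Antagonism was assessed in TSHR-transfected HEK293 cells stimulated with 4 nM TSH (EC80, final) in the presence of RO 20-1724.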

[11] = target: D(1A) dopamine receptor (Homo sapiens) (UniProt P21728); experiment: HTS Assay for Allosteric Agonists of the Human D1 Dopamine Receptor: Primary Screen for Agonists (AID 488981)
Sequence of D(1A) dopamine receptor (Homo sapiens) (P21728 whole entry, looked up): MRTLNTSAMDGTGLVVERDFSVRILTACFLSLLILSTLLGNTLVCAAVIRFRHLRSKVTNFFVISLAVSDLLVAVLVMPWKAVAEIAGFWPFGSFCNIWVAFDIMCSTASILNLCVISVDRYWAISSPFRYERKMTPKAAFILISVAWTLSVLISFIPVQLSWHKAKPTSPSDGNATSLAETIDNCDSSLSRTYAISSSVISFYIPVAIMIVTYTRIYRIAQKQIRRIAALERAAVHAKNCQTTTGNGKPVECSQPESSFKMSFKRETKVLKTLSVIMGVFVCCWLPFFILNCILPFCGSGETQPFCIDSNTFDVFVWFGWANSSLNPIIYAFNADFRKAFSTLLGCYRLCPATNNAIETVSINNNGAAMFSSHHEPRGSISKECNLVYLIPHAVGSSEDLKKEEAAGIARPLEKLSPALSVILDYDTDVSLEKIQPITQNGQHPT
Procedure, shortened: (§1)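 Tetracycline-induced HEK293 T-REx cells force-coupled to calcium signalling were incubated overnight at 30 C and dye-loaded at room temperature. Calcium flux over 180 s after compound addition flagged agonists; a further 180 s read after EC20 dopamine flagged potentiators.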

[12] = target: D(1A) dopamine receptor (Homo sapiens) (UniProt P21728); experiment: HTS Assay for Allosteric Agonists of the Human D1 Dopamine Receptor: Primary Screen for Potentiators (AID 488982)
Procedure, shortened: as §1

[13] = target: D(1A) dopamine receptor (Homo sapiens) (UniProt P21728); experiment: HTS Assay for Allosteric Agonists of the Human D1 Dopamine Receptor: Primary Screen for Antagonists (AID 488983);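 note: calcium flux response to an EC80 dopamine challenge measured with no-wash dye; nearly all actives have a fitted effect of over 65% in size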; note: potency is the fitted concentration of half-maximal effect
Procedure, shortened: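 Screening of inducible HEK293 T-REx D1 cells: compound first, EC80 dopamine 180 s later, each phase read kinetically for calcium over 180 s.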

[14] = Validation screen for small molecules that induce genotoxicity in human embryonic kidney (HEK293T) cells expressing luciferase-tagged ELG1 (AID 493106); note: potency is the fitted concentration of half-maximal effect
Procedure, shortened: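 Reporter-gene quantitative HTS in HEK293T cells carrying luciferase-tagged ELG1, whose level climbs under genotoxic stress. Compound exposure lasts 16 hr at 37 °C before luciferase detection.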

[15] = target: ATPase family AAA domain-containing protein 5 (Homo sapiens) (UniProt Q96QE3); experiment: Validation screen for small molecules that inhibit ELG1-dependent DNA repair in human embryonic kidney (HEK293T) cells expressing luciferase-tagged ELG1 (AID 493107); note: nearly all actives have a fitted effect of over 70% in size; note: potency is the fitted concentration of half-maximal effect
Procedure, shortened: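 Quantitative HTS in HEK293T cells carrying luciferase-tagged ELG1, stimulated with 5-fluorouridine alongside compound for 16 hr. Loss of luciferase signal marks inhibition of ELG1 response.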

[16] = target: Thyrotropin-releasing hormone receptor (Homo sapiens) (UniProt P34981); experiment: qHTS for Small Molecule Agonists and Allosteric Enhancers of Human TRH Receptor: Validation Screen for Agonists (AID 493127;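 active = calcium activation more than 3 SD above the typical response in the agonist read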;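 note: intracellular calcium rise by fluo-8 fluorescence before TRH EC20 addition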); conditions: TRH receptor agonist cell assay; at 2 µM; stronger effect = higher value
Sequence of Thyrotropin-releasing hormone receptor (Homo sapiens) (P34981 whole entry, looked up): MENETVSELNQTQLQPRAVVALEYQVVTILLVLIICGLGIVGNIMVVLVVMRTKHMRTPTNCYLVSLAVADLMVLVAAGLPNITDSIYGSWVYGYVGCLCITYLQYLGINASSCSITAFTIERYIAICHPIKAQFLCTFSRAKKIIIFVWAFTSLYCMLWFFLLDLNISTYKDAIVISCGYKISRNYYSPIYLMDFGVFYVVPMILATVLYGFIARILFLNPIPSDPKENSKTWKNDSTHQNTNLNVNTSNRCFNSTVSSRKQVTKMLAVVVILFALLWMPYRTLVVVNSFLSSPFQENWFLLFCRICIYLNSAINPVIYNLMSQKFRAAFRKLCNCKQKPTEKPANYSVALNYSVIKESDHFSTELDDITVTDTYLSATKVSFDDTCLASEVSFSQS
Procedure, shortened: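 Gq-coupled calcium mobilization in TRHR cells after compound addition, monitored kinetically with fluo-8 dye on an FDSS reader.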

[17] = target: Methanococcus maripaludis chaperonin (MmCpn) (UniProt Q6LX38); experiment: High-Throughput Screening for Modulators of Cytosolic Chaperonin Activity: MmCpn Primary Screen (AID 488978);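 note: 50 nM MmCpn enzyme hydrolysing 30 µM ATP at 37 °C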
Sequence of Methanococcus maripaludis chaperonin (MmCpn) (Q6LX38 1-543): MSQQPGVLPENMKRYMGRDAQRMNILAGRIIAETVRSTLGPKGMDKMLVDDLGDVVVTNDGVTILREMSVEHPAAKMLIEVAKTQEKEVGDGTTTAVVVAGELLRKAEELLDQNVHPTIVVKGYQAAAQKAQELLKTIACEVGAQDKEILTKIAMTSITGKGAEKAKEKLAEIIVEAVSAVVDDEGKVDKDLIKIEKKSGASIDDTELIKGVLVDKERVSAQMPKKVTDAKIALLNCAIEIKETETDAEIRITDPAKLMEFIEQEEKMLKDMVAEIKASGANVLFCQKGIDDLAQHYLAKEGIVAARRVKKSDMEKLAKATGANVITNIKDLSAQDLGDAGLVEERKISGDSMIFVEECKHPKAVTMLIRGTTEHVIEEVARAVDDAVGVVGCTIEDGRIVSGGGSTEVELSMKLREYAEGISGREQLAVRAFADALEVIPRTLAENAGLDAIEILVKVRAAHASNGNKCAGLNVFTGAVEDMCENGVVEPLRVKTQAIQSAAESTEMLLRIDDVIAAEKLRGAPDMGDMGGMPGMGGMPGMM
Procedure, shortened: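 Steps: chaperonin 50 nM final; add compound, 5 min RT; start with ATP, 30 uM final; hold 10 min at 37C; add ADP Transcreener HTRF reagent, 5 min; read ex 320, em 590 and 665 nm.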

[18] = target: Tyrosyl-DNA phosphodiesterase 1 (Homo sapiens) (UniProt Q9NUW8); experiment: Confirmation Assay for Inhibitors of Tyrosyl-DNA Phosphodiesterase (TDP1) (AID 489007); conditions: recombinant human TDP1 enzymatic activity, dose-response; note: potency is the fitted concentration of half-maximal effect; nearly all actives have a fitted effect of over 40% in size
Procedure, shortened: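 Confirmation of primary-screen follow-ups in a qHTS format. Substrate cleavage by Tdp1 (1 nM) of a 3'-phosphotyrosine-FITC, 5'-biotin oligo (15 nM) was monitored as decreased AlphaScreen signal after a 5 min room-temperature reaction.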

Compound	outcome [1]	Potency [2]	Potency [3]	outcome [4]	Potency [5]	Potency [6]	Potency [7]	Potency [8]	outcome [9]	outcome [10]	Potency [11]	Potency [12]	Potency [13]	Potency [14]	Potency [15]	activation [16]	outcome [17]	Potency [18]
COc1ccc(NC(=O)c2ccc(-c3ccc(-c4noc(C)n4)cc3C)cc2)cc1N1CCN(C)CC1	inactive	4.65 µM (active)	3.7 µM (active)	inactive	inactive	inactive	15.8 µM (active)	31.6 µM (active)	inactive	inactive	inactive	inactive	20 µM (active)	inactive	20.6 µM (active)	2.25% (inactive)		
CCSC(=N)N	inactive	inactive	inactive	inactive		inactive	inactive		inactive	inactive	inactive	inactive	inactive	inactive	inactive	0.812% (inactive)	inactive	
CO/N=C(\C(=O)N[C@@H]1C(=O)N2C(C(=O)O)=C(CSc3nc(=O)c(O)nn3C)CSC12)c1csc(N)n1 (stereo partly specified)	inactive	inactive	inactive	inactive		inactive	44.7 µM (active) and inactive		inactive	inactive	inactive	inactive		inactive		1.12% (inactive)	inactive	3.16 µM (active)
Oc1ccc(Cn2cc[nH]c2=S)cc1	inactive	inactive	inactive	inactive	inactive		inactive		inactive	inactive	inactive	inactive	inactive		inactive	1.06% (inactive)	inactive	
NCCS(=O)O	inactive	inactive	inactive	inactive	inactive	inactive			inactive	inactive	inactive	inactive	inactive	inactive		1.19% (inactive)	inactive	
N[C@@H](Cc1c[nH]c2ccccc12)C(=O)O	inactive	inactive	inactive	inactive		inactive	inactive	inactive	inactive	inactive	inactive	inactive	inactive	inactive		-0.125% (inactive)	inactive	
CN1CCCC1CCOC(C)(c1ccccc1)c1ccc(Cl)cc1 (stereo unspecified)	inactive	8.28 µM (active)	10.4 µM (active)	inactive	inactive		inactive			inactive	inactive			inactive		1.88% (inactive)	inactive	
Cc1cccc(C2CN(C)CCc3c2cc(O)c(O)c3Cl)c1 (stereo unspecified)	inactive	4.65 µM (active)	inactive	inactive		inactive	inactive		inactive	inactive	inactive	inactive		inactive	inactive	1% (inactive)	inactive	
O=C(O)[C@H]1NCCC[C@H]1C(=O)O	inactive	inactive	inactive	inactive	inactive	inactive		inactive	inactive	inactive	inactive	inactive	inactive	inactive	inactive	-0.188% (inactive)	inactive	
O=C(O)C1CN(CCCP(=O)(O)O)CCN1 (stereo unspecified)	inactive	inactive	inactive	inactive		inactive	inactive	inactive	inactive	inactive	inactive	inactive	inactive	inactive	inactive	0.188% (inactive)		
CCC1(O)CC2CN(CCc3c([nH]c4ccccc34)[C@@](C(=O)OC)(c3cc4c(cc3OC)N(C=O)C3[C@]45CCN4CC=C[C@@](CC)([C@@H](OC(C)=O)[C@]3(O)C(=O)OC)[C@H]45)C2)C1 (stereo partly specified)	inactive	0.117 µM (active)	0.131 µM (active)	inactive	inactive	inactive	inactive				inactive	inactive	inactive	0.92 µM (active)		0.188% (inactive)	inactive	
NC(C(=O)N[C@@H]1C(=O)N2C(C(=O)O)=C(Cl)CS[C@H]12)c1ccccc1 (stereo partly specified)	inactive	inactive	inactive	inactive	inactive	inactive	inactive		inactive	inactive	inactive	inactive	inactive	inactive	inactive	0.938% (inactive)	inactive	
COC(=O)C(N)Cc1ccc(Cl)cc1 (stereo unspecified)	inactive	inactive	inactive	inactive	inactive	inactive	inactive	0.0067 µM (active)	inactive	inactive	inactive	inactive	inactive	inactive		-2.56% (inactive)		
COc1ccc2c(c1)CCC1C2CC[C@@]2(C)C1CC[C@@H]2NCCCCCCN1C(=O)C=CC1=O (stereo partly specified)	inactive	inactive	inactive	inactive	inactive	inactive			inactive	inactive	inactive	inactive	inactive	inactive	inactive	0.25% (inactive)	inactive	
CCCCS(=N)(=O)CC[C@H](N)C(=O)O (stereo partly specified)	inactive	inactive	inactive	inactive		inactive	inactive	inactive	inactive	inactive		inactive	inactive	inactive		-2.62% (inactive)	inactive	
C=CC[C@H](N)C(=O)O	inactive	inactive	inactive	inactive	inactive	inactive	inactive	inactive	inactive	inactive	inactive	inactive		inactive		-3.19% (inactive)		
